The whole screen tested about 220,000 compounds, of which about 530 (0.24%) were called active. Only a selection was taken, and actives are over-represented in it overall. Results with a measured potency or affinity are listed apart. Values without a mark were called inactive. Rule as the data show it: active = inhibition above about 13%; inconclusive = no clear call, values can overlap the other calls; inactive = below that.

Bifunctional protein GlmU (Mycobacterium tuberculosis (strain ATCC 25618 / H37Rv)), sequence (P9WMN3 whole entry, looked up): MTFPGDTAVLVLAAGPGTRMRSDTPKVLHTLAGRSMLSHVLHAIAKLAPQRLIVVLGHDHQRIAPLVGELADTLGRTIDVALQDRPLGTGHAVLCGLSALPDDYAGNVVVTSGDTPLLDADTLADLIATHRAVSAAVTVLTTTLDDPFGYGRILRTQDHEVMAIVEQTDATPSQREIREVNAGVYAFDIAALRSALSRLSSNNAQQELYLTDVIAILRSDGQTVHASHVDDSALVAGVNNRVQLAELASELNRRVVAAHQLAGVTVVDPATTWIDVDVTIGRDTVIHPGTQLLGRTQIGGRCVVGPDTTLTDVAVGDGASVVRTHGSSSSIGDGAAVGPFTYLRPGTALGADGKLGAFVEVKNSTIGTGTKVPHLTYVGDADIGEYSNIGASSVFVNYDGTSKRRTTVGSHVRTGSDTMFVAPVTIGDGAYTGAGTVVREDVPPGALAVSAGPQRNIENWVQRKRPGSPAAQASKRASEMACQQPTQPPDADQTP

The test has as its target Bifunctional protein GlmU (Mycobacterium tuberculosis (strain ATCC 25618 / H37Rv)) (UniProt P9WMN3). Nature of the test: inhibition of mycobacterial GlmU enzyme – biochemical, glucosamine-1-phosphate acetyltransferase (AID 1376).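 Also: 0% = complete reaction with vehicle and 100% = reaction without substrate.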 Particulars: M. tuberculosis GlmU acetyltransferase enzyme assay; active compounds read high;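 tested at 30 µM in the primary screen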.
What is called inhibition is the relative decrease from the control value, in per cent. As for `COC(=O)C(C(=O)OC)c1ncccc1[N+](=O)[O-]`, the inhibition is 3.41%.
Under `CCCN1C(=O)c2cc(C(=O)Nc3ccccc3C)ccc2C1Nc1ccccc1C` (stereo unspecified) stands 12.9% (active); under `C=CCOc1ccc(Br)cc1/C=N/O`, -4.35%; under `N/C(=N\S(=O)(=O)c1cc(C(F)(F)F)cc(C(F)(F)F)c1)c1ccccc1`, 4.74%.
As for `CC(=O)NC(CCS(C)(=O)=O)C(=O)Nc1ccccc1` (stereo unspecified), the figure is 2.39%; as for `CC12CCC(C(=O)NCCc3ccccc3)(OC1=O)C2(C)C` (stereo unspecified), 0.84%; as for `CSc1nccc(Oc2cncc(Cl)c2)n1`, 2.56%.
Take `O=C1/C(=C\c2ccc(-c3ccccc3Cl)o2)SC(=S)N1CC1CCCO1` (stereo unspecified): the inhibition was 7.34%.
As for `Cc1cccc(/C(N)=N/OC(=O)CCc2ccccc2)c1`, the figure is 3.83%; as for `COc1ccc(/C=C2\SC(=O)N(CC(=O)NNC(=O)c3ccccc3O)C2=O)cc1OC`, 13.8% (active); as for `Cc1ccc(C)c(S(=O)(=O)NCCOC(=O)Nc2sc(=S)n(C)c2C)c1`, 6.71%.
As for `CC1=C(C#N)c2nc(N)c(C#N)c(C)c2/C1=C\c1ccc(C)cc1`, the inhibition is 2.53%.
Take `CCOc1ccc(N=Nc2c(=O)[nH]n3c(=O)cc(C)[nH]c23)cc1`: the inhibition is 17.1% (active).
Under `CCOC(=O)C1(C)C=C(Nc2ccc(C)cc2)C(=O)N1c1ccc(C)cc1` (stereo unspecified) stands -2.18%; under `O=[N+]([O-])c1cccnc1Oc1cccnc1`, 6.22%; under `COc1ccc(C2CC(=O)c3cc(OC)c(OC)cc32)cc1OC` (stereo unspecified), -0.52%.
Under `Cc1cc(NC(=O)CSC2=Nc3ccccc3C3=NC(Cc4ccccc4)C(=O)N23)n[nH]1` (stereo unspecified) stands -1.18%; under `Cc1ccc(C)c(N2C(=N)S/C(=C\c3ccc(-c4ccccc4C(=O)O)o3)C2=O)c1`, 13.1% (active); under `CCc1ccccc1NC(=O)c1cccc(NC(=O)/C=C/c2ccco2)c1`, -2.87%.
As for `CC[N+](CC)(CC)CCCOC(=O)C(O)(c1ccccc1)C1CCCCC1` (stereo unspecified), the figure is -1.3%; as for `CCOC(=O)CSc1nc2sc(C)c(C)c2c(=O)n1C`, 3.47%; as for `COc1ccccc1Nc1nc(N)nc(CSCCO)n1`, 1.91%.
Take `CC(C)(C)NC(=S)Nc1ccc(Nc2ccccc2)cc1`: the inhibition was 13.4% (active).
As for `Oc1cccc(C(=S)N2CCCCC2)c1`, the figure is -2.56%; as for `C=C(C)CNC(=S)N/N=C/c1ccc([N+](=O)[O-])cc1`, 3.43%.
As for `CC(=O)Nc1cccc(NC(=O)c2ccc([N+](=O)[O-])cc2Cl)c1`, the figure is -7.61%; as for `COc1ccc(Cl)cc1N(C(C)C(=O)NC1CCCC1)S(C)(=O)=O` (stereo unspecified), -1.06%.
As for `Cc1ccccc1C(=O)N1CCN(c2ccc(NC(=O)c3ccc4c(c3)OCO4)cc2)CC1`, the figure is -4.66%; as for `c1ccc(CCn2nnnc2C(c2cccnc2)N2CCN(c3ccccc3)CC2)cc1` (stereo unspecified), -3.96%; as for `Cc1ccc(-c2nnn(CC(=O)N(Cc3ccco3)C(C(=O)NC(C)(C)C)c3ccc(C)o3)n2)o1` (stereo unspecified), 13% (active).
With `O=c1c2c([nH]c3ccccc13)CCCCCC2`, the inhibition was 13.9% (active).
As to `CN(C)c1ccc(/C=C/c2ccc3c4ccccc4ccc3[n+]2-c2ccccc2)cc1`, the inhibition is 41% (active).
As for `CC(C)COc1ccc(C2NC(=O)NC2=O)cc1` (stereo unspecified), the figure is -0.34%; as for `COCCNC(=O)C1c2ccccc2C(=O)N(CCOC)C1c1ccc(F)cc1` (stereo unspecified), 1.96%; as for `O=C1NN(c2ccccc2)C(=O)/C1=C/c1ccc(Sc2ccc(Cl)cc2)o1`, 4.82%.
As for `CSC1=NSC2=NC(=O)/C(=C\c3coc4ccccc4c3=O)C(=N)N12`, the figure is 7.97%; as for `CC1CC(=S)Nc2ccccc2N1C(=O)Nc1ccccc1` (stereo unspecified), 1.98%; as for `COc1ccc(-c2ccc(OC)cc2C(=O)O)cc1`, 14.9% (active).
As for `Cc1cccc(NC(=S)NNC(=O)c2csc3c2CCC(C)C3)c1` (stereo unspecified), the figure is 2.66%.
For `CCOC(=O)C1=C(C)N(c2ccccc2)C(=O)C1`, the inhibition is 3.44%.
With `CCOc1ccc(CNC(=O)CCS(=O)(=O)Cc2ccc(C)cc2)cc1OC`, the inhibition was 2.73%.
Under `CC1(C)CC(=O)C2=C(C1)NC(=O)C21C(C(=O)OC(C)(C)C)=C(N)Oc2ccc(Br)cc21` (stereo unspecified) stands 4.2%.
Under `N#C/C(=C\c1ccc[nH]1)C(=O)NCC1CCCO1` (stereo unspecified) stands 2.87%.
In the case of `CCc1nc(-c2ccccc2)c2ccccn12`, the inhibition is 0.63%.
For `O=C1CCC(=O)N1CNc1ccc(Oc2ccccc2)cc1`, the inhibition is 4.2%.
Under `O=C(/C=C/c1ccco1)Nc1cc(Cl)ccc1C(=O)O` stands 13% (active).
As for `CC(C)(CN=C1NS(=O)(=O)c2ccccc21)CNC(=O)CN1C(=O)c2ccccc2C1=O`, the figure is 0.96%; as for `COc1cc(C2C=C(c3cccs3)Nc3ncnn32)cc(OC)c1OC` (stereo unspecified), -2.57%.
With `COC(=O)c1c(C)oc2cc(Br)c(OCC(=O)C(C)(C)C)cc12`, the inhibition is -1.38%.
As for `O=[N+]([O-])c1c(N2CCN(CCO)CC2)nc2ccccn12`, the figure is 15.2% (active).
In the case of `COc1cc(Nc2ncnc(N)n2)cc(OC)c1OC`, the inhibition is 3.26%.
As for `CC1CCc2sc(C(=O)OCC(=O)NCc3ccccc3)cc2C1` (stereo unspecified), the figure is -4.45%; as for `CCCCNC(=O)Nc1nc2ccccc2s1`, 5.87%; as for `Cc1ccc(N=Nc2c(=O)[nH]n3c(=O)cc(C)[nH]c23)cc1`, 9.14%.
As for `CC1=C(C#N)c2nc(N)c(C#N)c(C)c2/C1=C\c1ccc(OCC(=O)O)c(Cl)c1`, the figure is 4.55%; as for `CN(Cc1cnn(C)c1)S(=O)(=O)c1cccc([N+](=O)[O-])c1`, 2.06%; as for `O=C(CNc1cccc(C(F)(F)F)c1)N/N=C/c1cn(-c2ccccc2)nc1-c1ccccc1`, -4.25%.
Under `Cc1ccc(C)c(/C(O)=C2\C(=O)C(=O)N(CCCn3ccnc3)C2c2ccncc2)c1` (stereo unspecified) stands -3.1%.
For the molecule `CCOC(=O)/C(=N/Nc1ccccc1OC)N1CCCc2ccccc21`, the inhibition was 3.21%.
Under `CCC(=O)N1CCc2cc(Br)cc(S(=O)(=O)CCC(=O)N(CC)CC)c21` stands -2.77%.
As for `CCCCN(CCCC)CCNC(=O)CNC(=O)c1cccs1`, the figure is 2.63%.
